Each structure is given as a SMILES string. Unmarked numbers belong to inactive results. The call rests on the fitted dose curve; in most records, active means well fitted curve in the direction sought with a large enough effect; inactive means no such curve, though single readings can be large or run the other way.

The target of this experiment is Lysosomal alpha-glucosidase (Homo sapiens) (UniProt P10253). The experiment can be described thus: qHTS Assay for Inhibitors and Activators of N370S glucocerebrosidase as a Potential Chaperone Treatment of Gaucher Disease: Alpha-Glucosidase Counterscreen for Probe SAR. Particulars: purified human alpha-glucosidase, 4-MU fluorogenic substrate. The text has this:
NIH Chemical Genomics Center [NCGC] NIH Molecular Libraries Probe Production Centers Network [MLPCN] MLPCN Grant: MH086442-01 Assay Submitter (PI): Wei Zheng Glucocerebrosidase (GC) catalyzes the hydrolysis of beta-glucocerebroside to glucose and ceramide in lysosomes. Mutations in the glucocerebrosidase gene result in Gaucher disease, an autosomal recessive lysosomal storage disorder. Many of the mutations encountered in patients with Gaucher disease are missense alterations that may cause misfolding, decreased stability and/or mistrafficking of this lysosomal protein. […] These inhibitors include iminosugar analogs and three non-iminosugar inhibitors identified from a previous HTS of 62,000 compounds with the wild type recombinant enzyme. However, the enhancement of enzyme activity by the chaperone action of an enzyme inhibitor must be balanced against the direct inhibition of the enzyme. An enzyme activator could also function as a chaperone by binding to the enzyme and helping to correct its misfolding and mistrafficking. While activators for GC have not yet been identified, they may have better therapeutic potential than inhibitors. Therefore the discovery and development of chemical activators may provide a new strategy for the chaperone therapy. To characterize compound selectivity, selected hits from the primary screen were screened against purified alpha-glucosidase, a related sugar hydrolase. Alpha-glucosidase is responsible for hydrolysis of terminal, non-reducing 1,4-linked alpha-D-glucose residues with release of alpha-D-glucose.
NCGC Assay Protocol Summary: This is a fluorogenic enzyme assay with 4-methylumbelliferyl-alpha-D-[…] as the substrate and human alpha-glucosidase as the enzyme preparation. Upon the hydrolysis of this fluorogenic substrate, the resulting product, 1. 4-methyllumbelliferone, can be excited at 365 nm and emits at 440 nm which can be detected by a standard fluorescence plate reader. Data were normalized to the controls for basal activity (without enzyme) and 100% activity (with enzyme). The AC50 values were determined from concentration-response data modeled with the standard Hill equation. Assay buffer: 50 mM citric acid (titrated with potassium phosphate to pH 5.0), 0.005% Tween-20, pH 5.0. (pH 5.0 is an optimal condition for this enzyme assay) 1536-well assay protocol for the human alpha-glucosidase: (1) Add 2 ul/well of enzyme (4 nM final) (2) Add 23 nL compounds in DMSO solution. The final titration was 0.7 nM to 77 uM. (3) Add 1 ul of substrate (400 uM final) (4) Incubate at room temperature for 20 min. (5) Add 2 ul stop solution (1M NaOH and 1M Glycine mixture, pH 10) (6) Detect the assay plate in a ViewLux plate reader (PerkinElmer) with Ex=365 nm and Em=440nm. Keywords: Alpha-glucosidase, Pompe Disease, pharmacological chaperone, chaperone therapy, high throughput screening, alpha-glucosidase inhibitor, MLSMR, MLSCN, NIH Roadmap, qHTS and NCGC
For `O=C(NC1CCCCC1)c1cnn2c1NC(=C1CC1)C=C2C(F)F`, the max response was -3.85%. In the case of `O=C(Nc1ccc2c(c1)CCC2)c1cnn2c1NC(=C1CC1)C=C2C(F)F`, the max response was -4.43%. Under `C#Cc1ccc(NC(=O)c2cnn3c(C)cc(C)nc23)cc1` stands -2.48%; under `O=C(Nc1ccccc1Sc1ccccc1)c1cnn2c1NC(=C1CC1)C=C2C(F)F`, -18.1%. For `O=C(Nc1ccccc1Sc1ccccc1)c1cnn2c1NC(=C1CC1)C=C2C(F)(F)F` the value was -11.4%.

Regarding `C=C1C=C(C(F)F)n2ncc(C(=O)Nc3ccc(C(C)CC)cc3)c2N1` (stereo unspecified), the max response was -2.76%.

The values are drawn from PubChem BioAssay AID488834 (National Center for Advancing Translational Sciences (NCATS), 2010).
